Experimental data taken from PubChem BioAssay AID1508600 (Functional Genomics Laboratory (NCATS/FGL), 2020).
In all, about 53,000 sequences went through this assay and about 3,700 (7%) were called active.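 The calls were made as follows: active = gene knockdowns whose robust z-score for IL-1 alpha signal is at least 2 or at most -2, so actives lie on both sides; inactive = the rest.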 The full list was thinned out, with actives kept by preference.

Test: Components of the Cytosolic LPS Sensing Pathway: Gene Identification via Genome-wide siRNA Screen
Conditions: RAW264.7 macrophages, IL-1a HTRF, actives lie on both sides, screened at 100 nM (by protocol), cells primed 5 h with Pam3CSK4 first
Source text: Non-canonical inflammasome activation by cytosolic LPS is a critical component of the host response to Gram-negative bacterial infection, however we lack a comprehensive understanding of the cellular processes that control this pathway. Here we describe a genome-wide siRNA screen to identify genes regulating the mouse macrophage IL-1 alpha response to cytosolic LPS.
RAW264.7 cells were maintained in complete DMEM media, comprising DMEM with 4.5 g/L glucose, 10% FBS (Gemini Bio-Products, West Sacramento, CA), 2 mM Glutamine (Lonza) and 20 mM HEPES (Lonza), hereafter complete DMEM.
The RNAi screen was conducted in 384-well format using the Ambion Silencer Mouse Genome siRNA Library (#4391425), which consists of three unique, nonoverlapping, nonpooled siRNAs for each of 17,000 gene targets. siRNA reagents ([…]) were stamped into 384-well white flat-bottom microplates (Corning, 3570) using a Velocity11 VPrep liquid handling system (Agilent) integrated into a BioCel robotic platform (Agilent) in columns 1-22, leaving columns 23-24 empty for negative (Ambion, Negative control #1) and positive (mouse Casp4) controls, respectively. The median value of each plate's negative control column was used to normalize sample wells, and the positive control was used to assess transfection efficiency and assay performance.
Lipofectamine RNAiMAX Transfection Reagent ([…]; Invitrogen) was added in […] serum-free, antibiotic-free media to plate wells using a Thermo Scientific Matrix WellMate and Microplate Stacker. Plates were incubated for 45 min at room temperature to allow for the sufficient formation of siRNA-lipid complexes. Cells were seeded at a density of 1x10^4 cells per well in 20 microL media containing 20% (vol/vol) FBS without antibiotics. The final concentration of siRNA in each well was 100 nM. Cells were cultured for 48h at 37 degrees C in 5% CO2 before addition of […] of TLR ligand Pam3CSK4 for 5 hours. The medium was then removed, replaced with […] growth media and cell were transfected with […] of LipidA and TransIT-TKO (Mirus) for 24 hour. At the end of the LipidA treatment, […] of supernatant was transferred to a 384 Greiner Bio-one non-binding low volume plate and […] of IL-1a HTRF reagent (Cisbio, 62MIL1APEH) was added and incubated at room temperature overnight. The plates were read on an EnVision plate reader (PerkinElmer). Cell viability was measured by adding 20ul Cell Titer Glo to the original plate and running a luminescence read on the EnVision. The quantified IL-1a signal for each siRNA gene-targeted well was divided by the median of the negative control wells and multiplied by 100 to achieve a negative control normalized value for each well/siRNA. This normalized value was then used to generate a robust z-score by first taking the log of each value and then by subtracting the median and dividing by the […].

Sequence | z-score
CCCAUUAGAUGCUGAAUAUTT against Stmn1 | 0.139 (inactive)
GGUACUUCCUACCUAACAGTT against Nipa1 | -0.235 (inactive)
GGUCUAUGAAGAGAAGACUTT against Mtres1 | 0.8 (inactive)
GGACUGAAGUGAAAUAAAUTT against Trav13-5 | -0.949 (inactive)
CCCAGACCAUACUACGGAUTT against Calb2 | -1.25 (inactive)
GGACAUUUUUAUUAGUGGATT against Gtpbp8 | 1.04 (inactive)
GCUUUUGUUACAUAAUGCUTT against Tmem237 | 1.12 (inactive)
CCGUCUUCACCUGAUACAGTT against Ube2d2b | 0.501 (inactive)
GGCCCUGUUAGUGCUAUACTT against Amh | -1.15 (inactive)
GGCGGAACACAUGACUAGGTT against Ilf3 | 0.189 (inactive)
GGGACCUACAUUACAAUUUTT against Suz12 | 1.06 (inactive)
GGCUAACCUGAGCAAACAGTT against Plvap | -2.21 (active)
GAAGAUUGGAUUUAAAGCCTT against Olfr667 | -0.891 (inactive)
GCUACUAUGUGCCUGUGACTT against Oc90 | -2.21 (active)
CCUUGAGUGAAAGAAUUGATT against Tmprss11d | -0.609 (inactive)
CGUUUUUAUGAGGAGGCCUTT against N4bp3 | -0.897 (inactive)
GGCCAUGGUUCUAUAGGACTT against Zbtb37 | 0.764 (inactive)
GGAGUUGUUACUCUAUUUUTT against Pkd2l2 | -0.426 (inactive)
GGAGGAAAGAAAAGAUCCATT against Tie1 | -0.102 (inactive)
GGAUGAGGAUGGCUAUAAGTT against Zc3h10 | 0.585 (inactive)
GGAACACAAUAGUACAUACTT against Slc2a4 | 3.98 (active)
CGCCUUCCUUCAACACGCATT against 1700049L16Rik | -1.12 (inactive)

Sequence | z-score
GGAGGAGUUUCGCUACGGATT against Sars2 | -0.00587 (inactive)
GGGAUUGAUUUCAACAAUGTT against Vmn1r33 | 0.464 (inactive)
GGAUCAACAGAGGUUGGCATT against Aldh1a7 | -2.03 (active)
GGUGGGCACUCUGGUUUUUTT against Eif4e | 4.66 (active)
GGAGGAAGAGAUUUUAAACTT against Rps8 | 0.158 (inactive)
GCUCCUCAUGAUAUUGGCCTT against Nagk | 0.239 (inactive)
GGAAAUUGUGGACAUGAUCTT against Sult1c1 | -3.27 (active)
GGUCCCAGUCAUUAUCCACTT against Gdap1l1 | 2.43 (active)
GGUACUACAAGAGAAAAGATT against Hdhd2 | -0.958 (inactive)
GCAGUAACUGUGUCAAAAUTT against Zan | 0.879 (inactive)
UGGUUGUGAUCAACAGAAUTT against Cyp2d12 | -0.933 (inactive)
GGUUCAAGUGCAUUGCUUCTT against Rab34 | 0.979 (inactive)
GGCUGAGGCUGUGAAGAAGTT against Igfbp5 | -0.659 (inactive)
GCUUUCUCUUAUGGAUCUATT against Olfr700 | 0.966 (inactive)
GGGUUAUGGCUGGAAUCUGTT against Slc12a9 | -1.52 (inactive)
GGGUCAGUGUGGAGAGUACTT against Col13a1 | 0.679 (inactive)
GGGACAAUGAAUGUGAUCUTT against Adam39 | -2.81 (active)
GUUUUGUUUCAGAGCAGAATT against Olfr900 | -0.134 (inactive)
GGAUUAAAGAAAGACAUUGTT against Yme1l1 | -2.04 (active)
GGCCUUUGGUACAUGUAGUTT against Olfr692 | 0.557 (inactive)
GGUGUGUUAAGGUUUUUAATT against Marchf1 | 3.68 (active)
GGUCAUGAAAAAUGACAGCTT against Klra2 | 0.126 (inactive)

Sequence | z-score
CGCAGUCCUUGACAUUAAATT against Rab3a | 0.0328 (inactive)
GGCAAGAAGGACAAUGAGUTT against Mb21d2 | -2.82 (active)
GGAAGCUGCUUUUCUAAAUTT against Il7 | 2.92 (active)
GGAGGAAGUUGAAAAUGAATT against Myom2 | 0.157 (inactive)
GGCCCAGCAGACAACUUUATT against Sgca | 0.797 (inactive)
CGCCUUAAACGAAGCUGCUTT against 1700034E13Rik | -1.28 (inactive)
GGUACUUUUAUCUUAGCUATT against Paral1 | 0.0889 (inactive)
GCAAAUGGUGCAUACGUGATT against Slc35d1 | 0.211 (inactive)
GGAAGAGGCCAGCUAUAACTT against Dcaf1 | -2.51 (active)
GCAAGAUCCGUACAUAGCATT against Wdr48 | -1.43 (inactive)
GGUAUCUUUAGGUUUCUGGTT against Vmn2r37 | 0.499 (inactive)
GAGACAUCCUCUUCACCAUTT against Olfr495 | -1.25 (inactive)
CGACUUCACCUUAUUCCUGTT against Nle1 | 0.811 (inactive)
CCAUUGAAUCAGUUGAAGUTT against Slc5a7 | 1.21 (inactive)
GGUCACCACUCCAUAUUCUTT against Vsir | -0.561 (inactive)
GGAUCAUGGAUAUACCACCTT against Smarcb1 | -1.72 (inactive)
GCGACCAGCAGGUCAAAAUTT against Hoxd12 | 3.09 (active)
CCCUUAUUGAUUCUUCAAGTT against Ngp | 0.342 (inactive)
CCAGUGUUUGACUUGACCATT against Dpysl3 | 0.228 (inactive)
GCUCUGUCUUCAGGUCAUUTT against Olfr1040 | -0.0484 (inactive)
GCCACUGUUUGAUCUGAAATT against Fhod1 | 0.943 (inactive)
GGAUGAAUGGAAUUUACUGTT against Fbh1 | 0.406 (inactive)

Sequence | z-score
CCAAAGGUAUGCAGUAUGATT against Cdh4 | 0.131 (inactive)
GGAGGACCUUCAGAAACUCTT against Gdap2 | 1.14 (inactive)
GGAUGAGCAGAAAUGUGUATT against Plekho2 | 0.931 (inactive)
GGUAGAAAUUUACCUCAUUTT against Dusp4 | -1.42 (inactive)
GGAUUCACUGUUUUAUUCUTT against Fap | 0.282 (inactive)
GGAAACUGGAUCAAACCAUTT against Smarcd3 | -0.707 (inactive)
GGUUUCUUGCCAAGAAAUUTT against Asic5 | -0.359 (inactive)
GGACUUGCUAAGAGACCAATT against Cntn2 | 4.74 (active)
GCGAAGUCAUCAAAUUUUCTT against Abcb11 | 0.622 (inactive)
GCAAGAAGUUCCUAUCAUCTT against Polr2b | -1.67 (inactive)
GGGCAACCCACAAUAAAAATT against B9d1 | -1.66 (inactive)
GAGAAACCUGCCUCAUCUCTT against Spata3 | -0.0842 (inactive)
CCUAUCUUUUCCCUACAUGTT against Cyp4a31 | 2.01 (active)
CGGAAUGAUUCUGACUAAUTT against Mmp7 | 0.546 (inactive)
GGUUCUCCAUACUUAUGCCTT against Prex1 | 2.97 (active)
CCAUCUGGACUUCAGUUUUTT against Rap1gap2 | 0.901 (inactive)
GCCAAAACUCUGUUAGAUATT against Anapc7 | -0.931 (inactive)
GUUUGAUGAUCACUGGGUCTT against Aqp2 | 1.6 (inactive)
GGCCUAGACAUACAUGAAATT against Bnip3l | 2.93 (active)
GCUUUUGCUACAAGUGUAUTT against Cop1 | -0.593 (inactive)
GGGUCAUGGACAAUAGAAATT against Olfr52 | -0.833 (inactive)
GGAGUAUGCGUACCUGAAGTT against Nr0b2 | -0.903 (inactive)

Sequence | z-score
CCCUACUCCUCAGAACUUATT against Tbc1d10a | -0.499 (inactive)
ACCUUUUCAAAUCUGUGCGTT against Uts2b | -0.928 (inactive)
GGAGUGUGUAUGGAAAAUATT against Tll1 | 0.0134 (inactive)
GGUUACCCAACUUGAAGGATT against Parp16 | 1.37 (inactive)
CCUCAUUGUGUCGUCUUACTT against Zer1 | -0.421 (inactive)
GGUCUUCGACACCAUUAACTT against Wipi2 | 0.947 (inactive)
GGAACCUCUCAGAUUUUCATT against Zfp599 | 0.828 (inactive)
GCGUGCUUAUGAACAUAGUTT against Spen | 2.02 (active)
GGAAACAUGUCCUCACACATT against Top3b | 1.41 (inactive)
GGACAUAGUCUGAGGCAAGTT against Ost4 | -1.34 (inactive)
GCUUUGUUGCCCUACUACCTT against Pacrg | -2.26 (active)
GGAACCACACCAUGUGAAATT against Prdm5 | 0.828 (inactive)
GGAUUACGCAGAUUCCAUUTT against Rab22a | -0.474 (inactive)
GCCAGUAGUAGUAGAAUAATT against Gm4841 | 0.997 (inactive)
GGAGAUCUUCAACUGCCACTT against Rps6kl1 | 0.842 (inactive)
GGAUCAGGAAGUAAACUUCTT against S100a6 | 2.57 (active)
GGGAUACUUUCUUCGAGGATT against Soga3 | -2.36 (active)
GCAGAGAGUUUUUAUCUGCTT against Vmp1 | 0.0579 (inactive)
GGCAUCCACACAGAACAAGTT against Zfp467 | -0.287 (inactive)
GCCACUCGGAGAUUUUUCATT against Slc15a4 | -0.6 (inactive)
